Screens deposited in PubChem by National Center for Advancing Translational Sciences (NCATS).
GAA spleen mod: qHTS Assay for Inhibitors and Activators of Human alpha-Glucosidase From Spleen Homogenate. human spleen homogenate, 4-MU-alpha-glucoside fluorescence. Potency, µM (highest dose often 79.9 µM), actives largely listed as inhibitors. 240,000 compounds, 0.006% hits
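Enzyme source: human spleen homogenate, 1 ug/well. Buffer 50 mM citric acid/K phosphate pH 5.0, 0.01% Tween-20. 4-MU-alpha-glucoside 1 mM; 37 C x 40 min; NaOH/glycine stop; fluorescence.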
GAA inhib: qHTS Assay for Inhibitors of Human alpha-Glucosidase as a Potential Chaperone Treatment of Pompe Disease; Lysosomal alpha-glucosidase (Homo sapiens), P10253; purified human GAA, 4-MU-alpha-glucoside fluorescence; Potency, µM (doses to about 76.9 µM), actives largely listed as inhibitors; 200,000 compounds, 0.005% hits; AID 1466, 2008
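qHTS format, compound range up to 77 uM. Human lysosomal enzyme at 4 nM, 400 uM 4-MU glucoside substrate, pH 5.0, 20 min room temperature; fluorescence after alkaline stop gives activity normalized to controls.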
B2AR arrestin: qHTS assay of beta-arrestin-biased ligands of beta2-adrenergic receptor | beta-arrestin recruitment to beta2AR, cell-based reporter | Potency, µM (highest dose often 46.1 µM), usual class: activators | 330,000 compounds, 0.02% hits | AID 492947, 2010; further: nearly all actives have a fitted effect of over 65% in size
Target sequence (P07550 whole entry, looked up): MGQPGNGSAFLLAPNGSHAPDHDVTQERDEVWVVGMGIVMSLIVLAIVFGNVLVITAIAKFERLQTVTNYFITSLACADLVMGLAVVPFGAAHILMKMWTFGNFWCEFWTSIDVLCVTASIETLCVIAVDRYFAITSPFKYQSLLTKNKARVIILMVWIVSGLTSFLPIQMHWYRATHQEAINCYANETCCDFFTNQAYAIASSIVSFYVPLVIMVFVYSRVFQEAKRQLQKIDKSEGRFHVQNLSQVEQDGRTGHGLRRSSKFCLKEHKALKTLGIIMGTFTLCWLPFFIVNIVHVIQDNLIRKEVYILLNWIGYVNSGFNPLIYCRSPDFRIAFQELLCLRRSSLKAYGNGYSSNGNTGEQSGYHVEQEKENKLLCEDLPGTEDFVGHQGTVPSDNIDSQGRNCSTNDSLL
GAA glycogen mod: qHTS Assay for Inhibitors and Activators of Human alpha-Glucosidase Cleavage of Glycogen | 300,000 compounds, 0.38% hits | recombinant GAA, glycogen substrate, Amplex Red glucose oxidase fluorescence | AID 2100, 2009 | Potency, µM (series often up to 76.4 µM), most hits filed as inhibitors;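 further: the screen sought inhibitors and activators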
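Natural-substrate format: glycogen cleavage by 4 nM human enzyme, glucose read by Amplex Red coupling (Ex 573, Em 610 nm). Normalized to enzyme and no-enzyme controls.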
FBPA coupling cs: qHTS Assay for Inhibitors of Fructose-1,6-bisphosphate Aldolase from Giardia Lamblia: Coupling assay counterscreen. coupling enzyme system counterscreen, AmpLite Red fluorescence. activity change, negative = inhibition, % at 58.2 µM, hits read low. 290,000 compounds, 0.67% hits; in the data active means activity change below about -30%
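First, compound is pin-transferred into glyceraldehyde-3-phosphate coupling-enzyme reagent at 57.5 uM final and held 10 min at RT. Next, substrate, coupling system and AmpLite Red are added. After 20 min RT, fluorescence (525/598 nm) is read.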
Each line names hits and unclear results; the compound was inactive in the other large screens. A selection: hits, their analogues and other compounds. The true share with any hit is near 0.85%. Unless noted, the call rests on the fitted dose curve; in most records, active means well fitted curve in the direction sought with a large enough effect; inconclusive means small, poorly fitted or top-dose-only effect, or another doubt; inactive means no such curve, though single readings can be large; an effect the other way counts as inactive or inconclusive.

CC1=CC(=O)C(C(C)C)=C/C1=N/OS(=O)(=O)c1ccccc1	FBPA coupling cs -73 (no result: GAA inhib)
COc1cccc2c(SCC(=O)N/N=C/c3ccc(O)c(O)c3)cc(C)nc12	GAA glycogen mod 3.1µM
Cc1ccn2c(Nc3ccc(C(C)C)cc3)c(-c3cccnc3)nc2c1	GAA glycogen mod 16µM (no result: GAA spleen mod, GAA inhib, B2AR arrestin, FBPA coupling cs)
Cc1[nH]c2ccccc2c1/C=N/Nc1ccccc1[N+](=O)[O-]	GAA glycogen mod 6.3µM
COC(=O)[C@@]1(Cc2ccccc2)[C@H]2c3cc(C(=O)N4CCCC4)n(Cc4ccc(O)c(OC)c4)c3C[C@H]2CN1C(=O)c1ccccc1	none (no result: GAA inhib, B2AR arrestin, GAA glycogen mod)
O=C(Nc1ccc2ccccc2c1)N1CCN(c2ncccc2C(F)(F)F)CC1	FBPA coupling cs -50.3
Cc1ccccc1NC1=C/C(=N\S(=O)(=O)c2cccs2)c2ccccc2C1=O	FBPA coupling cs -46
NNc1ccc2nnc(C(F)(F)C(F)(F)C(F)(F)F)n2n1	GAA glycogen mod 32µM
Cc1cc(C)n(C)c(=O)c1C#N	none
CC(C)C[C@H](NC(=O)CNC(=O)[C@H](CCC(N)=O)NC(=O)[C@H](CC(C)C)NC(=O)[C@H](CC(C)C)NC(=O)[C@H](CCCNC(=N)N)NC(=O)[C@H](CCC(N)=O)NC(=O)[C@H](CC(C)C)NC(=O)[C@H](CCCNC(=N)N)NC(=O)[C@H](C)NC(=O)CNC(=O)[C@H](CCC(=O)O)NC(=O)[C@H](CCCNC(=N)N)NC(=O)[C@H](CC(C)C)NC(=O)[C@H](CCCNC(=N)N)NC(=O)[C@H](CO)NC(=O)[C@H](CC(C)C)NC(=O)[C@H](CCC(=O)O)NC(=O)[C@H](CO)NC(=O)[C@@H](NC(=O)[C@H](Cc1ccccc1)NC(=O)[C@@H](NC(=O)CNC(=O)[C@H](CC(=O)O)NC(=O)[C@H](CO)NC(=O)[C@@H](N)Cc1cnc[nH]1)[C@@H](C)O)[C@@H](C)O)C(=O)N[C@H](C(N)=O)C(C)C	none (no result: GAA inhib, B2AR arrestin, GAA glycogen mod)
Cc1ccc([N+](=O)[O-])cc1S(=O)(=O)Nc1ccc(O)c(Sc2ncn[nH]2)c1	none (no result: GAA spleen mod, GAA inhib, FBPA coupling cs)
Fc1ccccc1Nc1nc2c(s1)CCc1ccccc1-2	FBPA coupling cs -69.5
CC(C)NC(=S)N/N=C/c1c[nH]c2ccccc12	none
COc1ccc([C@@H](C)C(=O)c2ccc(O)cc2O)cc1	none (no result: GAA inhib, B2AR arrestin, GAA glycogen mod)
CNC1=C(N(C(C)=O)c2ccc(Br)cc2)C(=O)c2ccccc2C1=O	FBPA coupling cs -56.5
COc1cc(NC(C)=O)c2ncccc2c1[N+](=O)[O-]	FBPA coupling cs -66
Oc1ccc(C=Nc2cccc3ccccc23)c(O)c1	FBPA coupling cs -34.8 (no result: GAA spleen mod, GAA inhib)
CC1=CC(=O)C=C(C)C1=NOS(=O)(=O)c1ccccc1	FBPA coupling cs -87
COc1ccc(O[C@H]2C=C[C@@H](c3ccccc3)O[C@H]2COC(=O)CC/C(C)=N\O[C@@H](C)c2cn([C@H](CO)Cc3ccccc3)nn2)cc1	none (no result: GAA inhib, B2AR arrestin, GAA glycogen mod)
COc1cc(O)c2c(c1)OC(C)(C)CC2=O	none
COC(=O)C1=C(C)N(Cc2ccccc2)C(=NCc2ccco2)N[C@H]1c1ccc(Br)cc1	none (no result: GAA spleen mod, GAA inhib, B2AR arrestin)
CN(C(=O)N1CCN(S(=O)(=O)c2ccccc2)CC1)c1ccccc1	GAA inhib 35µM
Cc1c(/C=N/Nc2ccc(F)cc2)c(O)n(C)c(=O)c1C#N	GAA glycogen mod inconclusive
COc1ccc(S(=O)(=O)c2ccc(O)cc2)cc1	GAA inhib inconclusive
Cc1c(N=Cc2ccc(-c3ccc(Cl)cc3)o2)c(=O)n(-c2ccccc2)n1C	none
COC(=O)c1cccc(-c2ccc(C(c3c(C)[nH][nH]c3=O)c3c(C)[nH][nH]c3=O)o2)c1	FBPA coupling cs -46
Cc1cc([N+](=O)[O-])nn1CC(=O)NNC(=S)Nc1ccc([N+](=O)[O-])cc1	GAA glycogen mod inconclusive
Fc1ccc(CNc2ccc(N3CCN(Cc4ccccc4)CC3)cc2)cc1	GAA glycogen mod 8.91µM (no result: GAA spleen mod, GAA inhib)
C=CCn1cc(/C=N/Nc2nc3ccccc3[nH]2)c2ccccc21	GAA glycogen mod 28µM
CCCn1c(CNc2ccccc2O)nc2ccccc21	GAA glycogen mod 12µM
COC1[C@@H](OC)C[C@H](C)[C@@H](OC)C2=CC(=O)C=C(NC(=O)/C(C)=C/C=C\[C@H](OC)[C@@H](OC(N)=O)/C(C)=C/[C@@H]1C)C2=O (some centres not stated)	none (no result: GAA inhib, B2AR arrestin, GAA glycogen mod)
CCCNC(=O)Nc1cc(OCC)c(N2CCOCC2)cc1OCC	GAA inhib inconclusive, GAA glycogen mod inconclusive, FBPA coupling cs -53
O=[N+]([O-])c1ccc2c(c1)N([O-])C1(CCCCC1)[N+]2=O	B2AR arrestin inconclusive, FBPA coupling cs -50.8 (no result: GAA inhib)
CCCC[n+]1ccn(C2=C([O-])c3ccccc3C(=O)/C2=N\S(=O)(=O)c2ccccc2)c1	none (no result: FBPA coupling cs)
O=C(c1ccccc1)N1CCN(c2ccc(NCc3ccc4c(c3)OCO4)cc2)CC1	GAA glycogen mod 28.2µM
CCOC(=O)Nc1sc(NS(=O)(=O)c2ccc(C)cc2)nc1C	GAA inhib inconclusive, GAA glycogen mod 28µM
O=C1CC(Nc2ccc(N3CCOCC3)cc2)C(=O)N1c1cccc(C(F)(F)F)c1 (configuration not stated)	GAA glycogen mod 25µM, FBPA coupling cs -36
COc1cc2[nH]c(Cl)c([N+](=O)[O-])c2cc1OC	FBPA coupling cs -48 (no result: GAA inhib)
COc1ccc(C2c3sc(=O)[nH]c3SCC2C(N)=O)cc1 (configuration not stated)	GAA glycogen mod inconclusive (no result: GAA inhib)
COc1ccccc1[C@]1(C)ON(c2ccccc2C(F)(F)F)C1=O	none (no result: GAA spleen mod, GAA inhib, GAA glycogen mod, FBPA coupling cs)
CCN1CCN(C(=S)c2ccc(Cl)cc2)CC1	FBPA coupling cs -54
CCOc1ccc(Cl)cc1C1=CC(=O)C[C@H](c2ccc(OC)cc2)C1	none (no result: GAA spleen mod, GAA inhib, GAA glycogen mod, FBPA coupling cs)
COc1ccc2nc(C)cc(SCC(=O)N/N=C/c3ccc(O)c(O)c3)c2c1	GAA glycogen mod 7µM
O=C1NCCCC2c3c(cc(Br)c(O)c3Br)OC12N1CCOCC1 (configuration not stated)	none
COC(=O)[C@@H]1OC(c2ccccc2)O[C@H]1C(=O)OC	none (no result: GAA inhib, B2AR arrestin, GAA glycogen mod)
Cc1ccc(NC(=O)CCc2c(C)nc3ncnn3c2C)cc1Cl	none (no result: GAA spleen mod, GAA inhib, B2AR arrestin, FBPA coupling cs)
COc1ccc(OCC(=O)OCC(=O)NC2CCCCC2C)cc1 (configuration not stated)	none (no result: GAA spleen mod, GAA inhib, GAA glycogen mod, FBPA coupling cs)
Cc1ccc([N+](=O)[O-])cc1N=Nc1c(C)[nH]n(C(N)=S)c1=O	none (no result: GAA spleen mod, GAA inhib)
CNc1nc(-c2ccccc2C(F)(F)F)nc2ccccc12	none (no result: GAA inhib, B2AR arrestin, GAA glycogen mod)
COc1ccccc1/C=N/Nc1cc(N(C)C)nc(N(C)C)n1	FBPA coupling cs -31
CN(Cc1ccco1)c1ncncc1-c1cccnc1	none (no result: GAA inhib, B2AR arrestin, GAA glycogen mod)
COC(=O)C1CSc2[nH]c(=O)sc2C1c1ccc(O)c(OC)c1 (configuration not stated)	GAA glycogen mod 15.8µM
Cc1ccc(NC(=S)N2CCOCC2)cc1	none
